Test results: ChEMBL document CHEMBL3433997, “St. Jude Leishmania screening dataset” (2016)

Target: Solute carrier family 2, facilitated glucose transporter member 1 (Homo sapiens) (UniProt P11166)
Assay: ST_JUDE_LEISH: Cytotoxicity at 2uM final concentration against transgenic Leishmania Mexicana promastigotes LmGLUT1 that are glucose transport deficient and complemented with the human glucose transporter GLUT1. Activity is measured by DNA content using SYBR green in vitro
Type: functional

Chain of Solute carrier family 2, facilitated glucose transporter member 1 (Homo sapiens) (P11166 whole entry): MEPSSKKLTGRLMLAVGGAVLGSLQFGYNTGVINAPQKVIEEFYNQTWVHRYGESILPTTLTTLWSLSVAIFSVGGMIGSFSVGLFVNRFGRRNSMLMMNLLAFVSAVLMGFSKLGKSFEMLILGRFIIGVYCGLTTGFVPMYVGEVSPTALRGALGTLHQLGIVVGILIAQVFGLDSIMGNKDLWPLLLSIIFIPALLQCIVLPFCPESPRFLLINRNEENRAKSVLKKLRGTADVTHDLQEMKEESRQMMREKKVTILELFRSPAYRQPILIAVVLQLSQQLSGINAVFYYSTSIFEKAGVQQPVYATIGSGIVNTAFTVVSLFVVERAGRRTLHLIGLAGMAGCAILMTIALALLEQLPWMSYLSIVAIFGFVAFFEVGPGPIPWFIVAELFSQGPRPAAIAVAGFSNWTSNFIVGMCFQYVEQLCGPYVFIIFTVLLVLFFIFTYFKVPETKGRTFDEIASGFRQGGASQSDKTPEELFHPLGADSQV

Row | SMILES | inhibition
1 | COc1ccc(CCc2ccc(-c3c(C)[nH]c(C)c(Cl)c3=O)cc2)cc1OC | 12%
2 | COc1cc2/c(=N/c3ccc(Br)cc3F)nc[nH]c2cc1OCC1CCN(C)CC1 | -0.8%
3 | OC1CCCN(Cc2ccc(-c3ccc(-c4nc5ccccc5[nH]4)cc3)cc2)C1 (stereo not given) | 8.52%
4 | Cc1cccc2nc(-c3ccc(-c4ccc(CNC(C)C)cc4)cc3)[nH]c12 | 21.6%
5 | CCN1CCC(N(Cc2ccc(-c3ccc(C(F)(F)F)s3)cc2)C(=O)Cn2c(CCc3cccc(F)c3F)nc(=O)c3ccccc32)CC1 | 6.57%
6 | CCc1c(CCNCCCCCCNCCc2ccc([N+](=O)[O-])cc2)ccc(O)c1O | -1.33%
7 | CC(C)NCc1ccc(-c2ccc(-c3nc4cc(C(F)(F)F)ccc4[nH]3)s2)cc1 | 19.5%
8 | Oc1cccc(-c2cnc3ccc(NCc4ccc(F)cc4)nn23)c1 | -3.17%
9 | COc1ccc2nccc([C@@H](O)CN3CCC(NC(=O)Cc4cc5ccccc5s4)CC3)c2c1 | 8.41%
10 | CCNc1cc(C)nc(Nc2ccc(NC(=O)c3ccccc3)cc2)n1 | 6.94%
11 | O=C(Nc1ccnc(N2CC3CC2CN3Cc2cccc(O)c2)c1)c1ccc(F)cc1 (stereo not given) | 0.07%
12 | CN1CCN(CCCN(Cc2csc(-c3ccc(CNCc4ccccc4)cc3)n2)S(=O)(=O)c2ccc(F)cc2)CC1 | 14.9%
13 | COCCCN=C(S)NN=C(C)c1ccccn1 | 0.61%
14 | O=C(NCCCCN1CCC(c2ccc3c(c2OCCCO)CCCC3)CC1)c1ccc(-c2ccc(C(F)(F)F)cc2)cc1 | 1.13%
15 | CCNc1cc(C(=O)N[C@@H](Cc2ccccc2)[C@H](O)CNC(C)(C)c2cccc(OC)c2)cc(N2CCCC2=O)c1 | 0.14%
16 | CCC1CCCCN1S(=O)(=O)c1ccc(OC)c(N2CCN(C(=O)C(Cl)(Cl)Cl)CC2)c1 (stereo not given) | 4.89%
17 | CCC(CC)n1c(COC)cc2c3c(N)nc(N)nc3ccc21 | 33.6%
18 | Cc1[nH]c2c(C)cccc2c1C1CCN(CCC2CCN(C(=O)/C=C/c3ccc(Cl)c(Cl)c3)CC2)CC1 | 3.84%
19 | O=C(NC1CCN(c2ccnc3ccccc23)C1)c1cccc(C(F)(F)F)c1 (stereo not given) | 2.99%
20 | CC(CN(C)C)Oc1ccc2nc(-c3cccc(OCc4ccccc4)c3)[nH]c2c1C#N (stereo not given) | -1.18%

Row | SMILES | inhibition
21 | CCc1sc(-c2cc(Cl)ccc2OC)nc1C(=O)NCCN1CCCCC1 | 4.48%
22 | CN(C)CCC(O)C=C(c1ccc(Cl)cc1)c1ccc(Cl)cc1 (stereo not given) | 9.31%
23 | CCCCCCN1CCC(NCc2ccc(C)cc2)CC1 | 12.6%
24 | Cc1cccc2nc(-c3cccc(-c4cccc(NC(=O)c5cn(C)c(=O)n5C)c4)c3)[nH]c12 | 1.98%
25 | CC(CCCCC(=O)Nc1ccc(C(F)(F)F)cc1)NCC(O)c1cccc(Cl)c1 (stereo not given) | 1.04%
26 | Cc1cc(N2CCCC2)nc(Nc2ccc(NC(=O)c3ccc4c(c3)OCO4)cc2)n1 | 13.5%
27 | CC(NC(=O)c1cc(-c2ccccc2)nc2c1cnn2C(C)C)C1CC1 (stereo not given) | 1.45%
28 | c1ccc2c(NCCc3c[nH]cn3)c3ccccc3nc2c1 | 0.58%
29 | CCN1CCN(CCCCNc2c3ccccc3nc3ccccc23)CC1 | 20.5%
30 | CCC(CN1C(=N)NC(c2ccccc2)(c2ccccc2)C1=O)c1ccccc1 (stereo not given) | -0.75%
31 | Cc1cccc2nc(-c3ccc(-c4cccc(CN5CCN(CCO)CC5)c4)cc3)[nH]c12 | 7.34%
32 | C=CCC(C)n1ncc2c3c(N)nc(N)nc3ccc21 (stereo not given) | 2.58%
33 | Cc1cc(C)c(CON2C(=N)N=C(N)NC2(C)C)cc1C | -0.51%
34 | Cc1nc2nc(N)nc(N)c2c(C)c1Cc1ccc(N)cc1 | 3.4%
35 | COc1ccccc1C1CCN(C2CCC(NC(=O)/C=C/c3cc(C(F)(F)F)cc(C(F)(F)F)c3)CC2)CC1 (stereo not given) | -3.08%
36 | O=C(NCCNc1ccnc(Nc2ccc(F)cc2)n1)c1cc2ccccc2s1 | 5.85%
37 | Oc1ccc(CCNCCCCCCNCCc2ccc(-c3ccccc3)cc2)cc1O | 1.33%
38 | CC(C)N1CCC(N(Cc2ccc(-c3ccc(Cl)cc3)cc2)C(=O)Cn2c(CCc3cccc(F)c3F)nc(=O)c3ccccc32)CC1 | 6.02%
39 | COc1ccccc1/C=C/C(=O)NC1CCC(CCN2CCc3ccc(-c4cc(C)no4)cc3CC2)CC1 (stereo not given) | 3.11%
40 | COc1ccc2nc(/N=C3\NC(c4ccccn4)(c4ccccn4)C(=O)N3C)[nH]c2c1 | 11.7%

Target: Hexose transporter 1 (Plasmodium falciparum) (UniProt O97467)
Assay: ST_JUDE_LEISH: Cytotoxicity at 2uM final concentration against transgenic Leishmania Mexicana promastigotes LmPfHT that are glucose transport deficient and complemented with the Plasmodium falciparum hexose transporter. Activity is measured by DNA content using SYBR green in vitro
Type: functional

Row | SMILES | inhibition
41 | COc1ccc(CCc2ccc(-c3c(C)[nH]c(C)c(Cl)c3=O)cc2)cc1OC | 11%
42 | COc1cc2/c(=N/c3ccc(Br)cc3F)nc[nH]c2cc1OCC1CCN(C)CC1 | 2.56%
43 | OC1CCCN(Cc2ccc(-c3ccc(-c4nc5ccccc5[nH]4)cc3)cc2)C1 (stereo not given) | 7.95%
44 | Cc1cccc2nc(-c3ccc(-c4ccc(CNC(C)C)cc4)cc3)[nH]c12 | 25.1%
45 | CCN1CCC(N(Cc2ccc(-c3ccc(C(F)(F)F)s3)cc2)C(=O)Cn2c(CCc3cccc(F)c3F)nc(=O)c3ccccc32)CC1 | 5.93%
46 | CCc1c(CCNCCCCCCNCCc2ccc([N+](=O)[O-])cc2)ccc(O)c1O | -0.9%
47 | CC(C)NCc1ccc(-c2ccc(-c3nc4cc(C(F)(F)F)ccc4[nH]3)s2)cc1 | 17.8%
48 | Oc1cccc(-c2cnc3ccc(NCc4ccc(F)cc4)nn23)c1 | 0.63%
49 | COc1ccc2nccc([C@@H](O)CN3CCC(NC(=O)Cc4cc5ccccc5s4)CC3)c2c1 | 6.59%
50 | CCNc1cc(C)nc(Nc2ccc(NC(=O)c3ccccc3)cc2)n1 | 4.8%
51 | O=C(Nc1ccnc(N2CC3CC2CN3Cc2cccc(O)c2)c1)c1ccc(F)cc1 (stereo not given) | -1.27%
52 | CN1CCN(CCCN(Cc2csc(-c3ccc(CNCc4ccccc4)cc3)n2)S(=O)(=O)c2ccc(F)cc2)CC1 | 17.1%
53 | COCCCN=C(S)NN=C(C)c1ccccn1 | -0.03%
54 | O=C(NCCCCN1CCC(c2ccc3c(c2OCCCO)CCCC3)CC1)c1ccc(-c2ccc(C(F)(F)F)cc2)cc1 | 3.02%
55 | CCNc1cc(C(=O)N[C@@H](Cc2ccccc2)[C@H](O)CNC(C)(C)c2cccc(OC)c2)cc(N2CCCC2=O)c1 | 1.76%
56 | CCC1CCCCN1S(=O)(=O)c1ccc(OC)c(N2CCN(C(=O)C(Cl)(Cl)Cl)CC2)c1 (stereo not given) | 6.41%
57 | CCC(CC)n1c(COC)cc2c3c(N)nc(N)nc3ccc21 | 51.1%
58 | Cc1[nH]c2c(C)cccc2c1C1CCN(CCC2CCN(C(=O)/C=C/c3ccc(Cl)c(Cl)c3)CC2)CC1 | 3.13%
59 | O=C(NC1CCN(c2ccnc3ccccc23)C1)c1cccc(C(F)(F)F)c1 (stereo not given) | 1.24%
60 | CC(CN(C)C)Oc1ccc2nc(-c3cccc(OCc4ccccc4)c3)[nH]c2c1C#N (stereo not given) | 0.94%

Row | SMILES | inhibition
61 | CCc1sc(-c2cc(Cl)ccc2OC)nc1C(=O)NCCN1CCCCC1 | 4.06%
62 | CN(C)CCC(O)C=C(c1ccc(Cl)cc1)c1ccc(Cl)cc1 (stereo not given) | 7.5%
63 | CCCCCCN1CCC(NCc2ccc(C)cc2)CC1 | 16%
64 | Cc1cccc2nc(-c3cccc(-c4cccc(NC(=O)c5cn(C)c(=O)n5C)c4)c3)[nH]c12 | 1.44%
65 | CC(CCCCC(=O)Nc1ccc(C(F)(F)F)cc1)NCC(O)c1cccc(Cl)c1 (stereo not given) | -0.95%
66 | Cc1cc(N2CCCC2)nc(Nc2ccc(NC(=O)c3ccc4c(c3)OCO4)cc2)n1 | 3.61%
67 | CC(NC(=O)c1cc(-c2ccccc2)nc2c1cnn2C(C)C)C1CC1 (stereo not given) | 0.66%
68 | c1ccc2c(NCCc3c[nH]cn3)c3ccccc3nc2c1 | 4.05%
69 | CCN1CCN(CCCCNc2c3ccccc3nc3ccccc23)CC1 | 8.76%
70 | CCC(CN1C(=N)NC(c2ccccc2)(c2ccccc2)C1=O)c1ccccc1 (stereo not given) | -2.3%
71 | Cc1cccc2nc(-c3ccc(-c4cccc(CN5CCN(CCO)CC5)c4)cc3)[nH]c12 | 4.65%
72 | C=CCC(C)n1ncc2c3c(N)nc(N)nc3ccc21 (stereo not given) | -0.39%
73 | Cc1cc(C)c(CON2C(=N)N=C(N)NC2(C)C)cc1C | -0.15%
74 | Cc1nc2nc(N)nc(N)c2c(C)c1Cc1ccc(N)cc1 | 8.1%
75 | COc1ccccc1C1CCN(C2CCC(NC(=O)/C=C/c3cc(C(F)(F)F)cc(C(F)(F)F)c3)CC2)CC1 (stereo not given) | -0.91%
76 | O=C(NCCNc1ccnc(Nc2ccc(F)cc2)n1)c1cc2ccccc2s1 | 7.62%
77 | Oc1ccc(CCNCCCCCCNCCc2ccc(-c3ccccc3)cc2)cc1O | 1.69%
78 | CC(C)N1CCC(N(Cc2ccc(-c3ccc(Cl)cc3)cc2)C(=O)Cn2c(CCc3cccc(F)c3F)nc(=O)c3ccccc32)CC1 | 5.38%
79 | COc1ccccc1/C=C/C(=O)NC1CCC(CCN2CCc3ccc(-c4cc(C)no4)cc3CC2)CC1 (stereo not given) | 1.2%
80 | COc1ccc2nc(/N=C3\NC(c4ccccn4)(c4ccccn4)C(=O)N3C)[nH]c2c1 | 11.1%
